The text below walks through data of publication PMC11062922 (Nature Chemical Biology, 2023).

Common to all, as to set-up: species or system human, MV4-11 + K-562 + COLO205 + SK-N-BE2 + OVCAR-8
The test system of experiment [1] is DDR1. The note with it: read-out: apparent Kd, n = 1.
For experiment [2], the system named is TEC. The note with it: read-out: apparent Kd, n = 1.
Experiment [3] deals with TP53RK. The settings on record: read-out: apparent Kd; compound concentrations: 100 nM and 1000 nM (sheet 'Samples'), CATDS: 0.12819898124354101; n = 1.
The subject of experiment [4] is MAP4K2. The settings on record: read-out: apparent Kd, n = 1.
The subject of experiment [5] is CDK10. The note with it: read-out: apparent Kd, compound concentrations: 100 nM and 1000 nM (sheet 'Samples'), n = 1.
Experiment [6] deals with IKBKE. The settings on record: read-out: apparent Kd; compound concentrations: 100 nM and 1000 nM (sheet 'Samples'), CATDS: 7.4158435365071704E-3; n = 1.
The subject of experiment [7] is MAP4K3. The settings on record: read-out: apparent Kd, compound concentrations: 100 nM and 1000 nM (sheet 'Samples'), n = 1.
In experiment [8] the test system is MAP4K5. The note with it: read-out: apparent Kd, compound concentrations: 100 nM and 1000 nM (sheet 'Samples'), n = 1.
The test system of experiment [9] is NEK9. The note with it: read-out: apparent Kd, compound concentrations: 100 nM and 1000 nM (sheet 'Samples'), n = 1.
The test system of experiment [10] is RPS6KA1. The settings on record: read-out: apparent Kd, compound concentrations: 100 nM and 1000 nM (sheet 'Samples'), n = 1.
The test system of experiment [11] is SLK. The note with it: read-out: apparent Kd, n = 1.
For experiment [12], the system named is TGFBR1. The note with it: read-out: apparent Kd, n = 1.
The test system of experiment [13] is AKT3. The settings on record: read-out: apparent Kd; compound concentrations:100 nM and 1000 nM (sheet 'Samples'); n = 1.
For experiment [14], the system named is MAP2K2. The settings on record: read-out: apparent Kd, compound concentrations: 100 nM and 1000 nM (sheet 'Samples'), n = 1.
The subject of experiment [15] is PIM2. The note with it: read-out: apparent Kd, n = 1.
Experiment [16] has as its system STK11. The note with it: read-out: apparent Kd; compound concentrations: 100 nM and 1000 nM (sheet 'Samples'), CATDS: 1.6673452289140401E-2; n = 1.
Experiment [17] concerns AKT2. The settings on record: read-out: apparent Kd; compound concentrations: 100 nM and 1000 nM (sheet 'Samples'), CATDS: 2.2309238886047199E-2; n = 1.
Experiment [18] has as its system PIK3C2A. The note with it: read-out: apparent Kd, compound concentrations: 100 nM and 1000 nM (sheet 'Samples'), n = 1.
Experiment [19] deals with ACVR1. The settings on record: read-out: apparent Kd; compound concentrations: 100 nM and 1000 nM (sheet 'Samples'), CATDS: 2.2901948138858801E-2; n = 1.
Where [20] appears, read: compound concentrations:100 nM and 1000 nM (sheet 'Samples').

Where two headings read alike, the source gives them in different places.

As to `CN1C[C@@H]2Cn3c(c(C4=C(c5cn(C)c6ccccc56)C(=O)NC4=O)c4ccccc43)C[C@H]2C1.Cl` [RO0320234-001], the values for the potency estimated from few doses in experiment [1] (setting [20]) and in [2] (setting [20]) were 1520 nM and 1190 nM, respectively.
`CONC1=NC(=O)/C(=C/c2ccc3ncccc3c2)S1` [RO4613269-000]: the potency estimated from few doses in [3] was 2200 nM.
Take `Cc1cccc(Nc2nc(N[C@H]3CCCC[C@H]3N)ncc2C(N)=O)c1.Cl` [GSK986310C]: in experiment [4] (setting [20]), the potency estimated from few doses is 2080 nM.
Regarding `Cc1cccc(-c2nc(Nc3ccncc3)c3sccc3n2)n1` [GW869641X], the potency estimated from few doses in experiment [4] (setting [20]) is 669 nM.
For the compound `CCOC(=O)N1CCC(n2cnc(-c3ccc(F)cc3)c2-c2ccnc(N)n2)CC1` [SB-219952], the potency estimated from few doses in [1] (compound concentrations: 100 nM and 1000 nM (sheet 'Samples'), CATDS: 1.23341339187386E-2) is 531 nM; in [2] (compound concentrations: 100 nM and 1000 nM (sheet 'Samples'), CATDS: 8.8843344260598894E-3), 1200 nM.
With `COc1ccc(Nc2ncc(C#N)c(Nc3ccccc3C(N)=O)n2)cc1N1CCN(C)CC1.Cl` [GSK1558669A], the potency estimated from few doses was 1450 nM in experiment [5] (CATDS: 6.1619993305959599E-3); 319 nM in [1] (compound concentrations: 100 nM and 1000 nM (sheet 'Samples'), CATDS: 8.5132006877523293E-3); 548 nM in [6]; 123 nM in experiment [7] (CATDS: 1.16453060646116E-2); 546 nM in experiment [8] (CATDS: 7.4217938627351198E-3); 164 nM in [9] (CATDS: 1.04770728264292E-2). Moreover, the potency estimated from few doses in [10] (CATDS: 1.0869541528388701E-2) is 148 nM; in experiment [11] (compound concentrations: 100 nM and 1000 nM (sheet 'Samples'), CATDS: 1.35175429318502E-2) it was 84.7 nM.
For `Cl.ON=C1CCc2cc(-c3nc(C4CCNCC4)[nH]c3-c3ccncc3)ccc21` [SB-614067-R], the potency estimated from few doses in experiment [12] (setting [20]) is 1170 nM.
Consider `Fc1ccc(-c2c(-c3ccncc3)[nH]c3cccnc23)cc1` [RO1153853-000], for which, in [12] (compound concentrations: 100 nM and 1000 nM (sheet 'Samples'), CATDS: 5.3195917052411702E-2), the potency estimated from few doses was 1310 nM.
Consider `CCn1c(-c2nonc2N)nc2c(C#CC(C)(C)O)nc(O[C@@H](CN)c3ccccc3)cc21.O=C(O)C(F)(F)F` [GSK1007102B], for which, in experiment [13], the potency estimated from few doses is 719 nM.
Turning to `CCN(CC)Cc1ccc(Nc2nccc(-c3cnn4ncccc34)n2)cc1` [GW780056X], in experiment [9] (CATDS: 2.0464339173062999E-2), the potency estimated from few doses is 1220 nM.
For `O=C(O)C(F)(F)F.O=c1[nH]ccc2nc(N[C@@H]3CCNC3)nc(Nc3ccc4c(c3)S(=O)(=O)CC4)c12` [GSK2181306A], the potency estimated from few doses in experiment [5] (CATDS: 1.0545767640912401E-2) is 729 nM; in experiment [14] (CATDS: 8.3394959268462601E-3), 1620 nM; in [4] (compound concentrations: 100 nM and 1000 nM (sheet 'Samples'), CATDS: 2.4699396499264999E-2), 121 nM; in experiment [7] (CATDS: 1.12434649854769E-2), 612 nM; in [8] (CATDS: 1.5726732073661799E-2) it was 283 nM; in experiment [15] (compound concentrations: 100 nM and 1000 nM (sheet 'Samples'), CATDS: 8.9086191917804505E-3) it was 1250 nM. Moreover, the potency estimated from few doses in [10] (CATDS: 8.5840482500919892E-3) was 1440 nM; in [11] (compound concentrations: 100 nM and 1000 nM (sheet 'Samples'), CATDS: 1.8680668627662898E-2), 201 nM; in experiment [16] it was 251 nM.
Regarding `COc1ccc(-c2cc3c(N)ncnc3o2)cc1` [GW642138X], the potency estimated from few doses in experiment [14] (CATDS: 0.100903208593323) was 1800 nM.
As to `c1ccc(-c2n[nH]cc2Nc2ccnc3ccccc23)nc1` [GW694077X], the potency estimated from few doses in [17] is 2350 nM; in [18] (CATDS: 2.3388870990997498E-2), 1900 nM.
As to `O=C(O)C(F)(F)F.O=c1[nH]ccc2nc(N[C@@H]3CCNC3)nc(Nc3cc(Cl)cc(Cl)c3)c12` [GSK2188764A], the potency estimated from few doses in experiment [4] (setting [20]) was 70.1 nM; in experiment [15] (setting [20]), 2030 nM; in experiment [11] (setting [20]), 826 nM.
For `COc1cc(Nc2nccc(-c3cnn4ncccc34)n2)cc(OC)c1` [GW801372X], the potency estimated from few doses in [19] is 739 nM; in experiment [9] (CATDS: 4.3233777925034599E-2), 142 nM; in [18] (CATDS: 1.7083513618659799E-2) it was 2260 nM.
